Calls of active or inactive are those of the source.
Columns and labels:
[1] = test system: PRMT1 (protein arginine N-methyltransferase 1); experiment: small molecules binding arginine methyltransferase PRMT1 – biochemical, small-molecule microarray, 635 nm fluorescence, primary screen (AID 1088); details: higher = more signal;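 further: binding of Prmt1 protein to compounds spotted on small-molecule microarray slides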
[2] = growth effects on S. cerevisiae YJM789 – YJM789 clinical isolate, OD600, 24 h, basal, primary screen (AID 1089); details: higher = more signal, called active from +8 up or from −8 down;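 further: growth of clinical yeast isolate S. cerevisiae YJM 789 seeded 1000 cells per well; test concentration not given here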
[3] = S. pombe growth modifiers, basal conditions – strain 972, OD600, 24 h, no modulator, primary screen (AID 1090);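 further: basal condition with compound alone and no growth modifier present; test concentration not given here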; details: S. pombe 972 growth, higher = more signal, called active from +8 up or from −8 down
[4] = budding yeast growth modifiers under rapamycin – strain BY4716, OD600, 96 h, primary screen (AID 1091); further: test concentration not given here; details: S. cerevisiae BY4716 + rapamycin, higher = more signal, called active from +8 up or from −8 down
[5] = molecular target: Torsin-1A-interacting protein 2 (Homo sapiens) (UniProt Q8NFQ8); experiment: small molecules binding lysate-expressed LULL1 – cell lysate, human LULL1 lysate, 635/667 nm fluorescence, primary screen (AID 1092); details: small-molecule microarray, hLULL1 lysate binding, 635 nm fluorescence; higher = more signal;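 further: probe is lysate of COS7 cells overexpressing human LULL1; score merges per-feature 667 nm fluorescence with signal-to-noise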
[6] = optical density change of DRC41 E. coli – strain DRC41, OD650, 24 h, E. coli filamentation project, primary screen (AID 1093);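 further: MC1000 strain lacking acrAB efflux and sulA so SOS filamentation is blocked; test concentration not given here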; details: E. coli DRC41 growth, higher = more signal, called active from +8 up or from −8 down
[7] = probe aLefty2 binding to arrayed compounds – biochemical, biotinylated probe, 635/667 nm fluorescence, primary screen (AID 1094); details: small-molecule microarray, higher = more signal;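 further: score merges spot fluorescence near 667 nm with spot signal-to-noise ratio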
[8] = test system: Noggin (protein binding on small-molecule microarray); experiment: small molecules binding Noggin protein – biochemical, 635/667 nm fluorescence, primary screen (AID 1095); details: 635 nm fluorescence, higher = more signal;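 further: score merges 667 nm feature fluorescence with signal to noise over triplicate slides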
[9] = molecular target: Neurogenic locus notch homolog protein 3 (Homo sapiens) (UniProt Q9UM47); experiment: small molecules binding NOTCH3 protein – biochemical, 635/667 nm fluorescence, primary screen (AID 1096); details: small-molecule microarray, 635 nm fluorescence, higher = more signal
[10] = probe aEGFR binding to arrayed compounds – biochemical, biotinylated probe, 635/667 nm fluorescence, primary screen (AID 1097); details: small-molecule microarray, higher = more signal;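 further: probe is a biotinylated anti-EGFR antibody binding compounds printed on slides; score combines fluorescence near 667 nm and signal to noise of each spot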
[11] = test system: Plasmodium falciparum Sir2 (PF13_0152, Sir2A); experiment: Plasmodium falciparum Sir2A binding compounds – biochemical, small-molecule microarray, 635 nm fluorescence, primary screen (AID 1098); details: fluorescence 635 nm, higher = more signal;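 further: score merges spot fluorescence intensity with its signal-to-noise ratio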
[12] = probe aDKK1 binding to arrayed compounds – biochemical, biotinylated probe, 635/667 nm fluorescence, primary screen (AID 1099); details: small-molecule microarray, higher = more signal;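 further: score merges 667nm spot fluorescence with signal to noise across triplicate slides; reference of the scale not given here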
[13] = probe aCHRDL2 binding to arrayed compounds – biochemical, biotinylated probe, 635/667 nm fluorescence, primary screen (AID 1100); details: small-molecule microarray, higher = more signal
[14] = change in splice reporter luminescence, either direction, cell-based, HEK293, spliceosome inhibition project, primary screen (AID 1101); details: HEK293 splicing luciferase reporter, 24 h, higher = more signal, called active from +8 up or from −8 down;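 further: HEK293 cells carrying a splicing-competent luciferase reporter gene; test concentration not given here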
[15] = molecular target: Fibroblast growth factor 10 (Homo sapiens) (UniProt O15520); experiment: compounds binding fibroblast growth factor 10 – biochemical, small-molecule microarray, 635 nm fluorescence, primary screen (AID 1102); details: FGF10 binding, fluorescence 635 nm, higher = more signal
[16] = test system: glycogen synthase kinase-3 (GSK3A per assay name; protocol says GSK3B); experiment: compounds binding glycogen synthase kinase-3 – biochemical, small-molecule microarray, 635 nm fluorescence, GSK3A, primary screen (AID 1103); details: fluorescence 635 nm, higher = more signal; further: the record names both GSK3A and GSK3B
[17] = molecular target: Epidermal growth factor receptor (Homo sapiens) (UniProt P00533); experiment: compounds binding epidermal growth factor receptor – biochemical, small-molecule microarray, 635 nm fluorescence, primary screen (AID 1104); details: EGFR binding, higher = more signal;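 further: score merges 667 nm emission intensity with spot signal to noise over triplicate slides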
[18] = molecular target: Follistatin-related protein 3 (Homo sapiens) (UniProt O95633); experiment: compounds binding follistatin-related protein 3 – biochemical, small-molecule microarray, 635 nm fluorescence, primary screen (AID 1105); details: FSTL3 binding, higher = more signal;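 further: score merges emission near 667 nm and signal to noise per printed spot across three slides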
[19] = molecular target: Dickkopf-related protein 1 (Homo sapiens) (UniProt O94907); experiment: small molecules binding DKK1 protein – biochemical, small-molecule microarray, 635 nm fluorescence scan, primary screen (AID 1106); details: higher = more signal;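 further: score merges emission near 667 nm with signal to noise over three replicate slides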
[20] = test system: Inhibin beta A chain (activin A); experiment: small molecules binding activin A – biochemical, small-molecule microarray, 635 nm fluorescence scan, primary screen (AID 1107); details: INHBA, higher = more signal;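 further: mouse activin A protein probed at 4.33 µg/mL on printed slides; score merges bound-protein fluorescence near 667 nm with spot signal-to-noise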

Epidermal growth factor receptor (Homo sapiens), sequence (P00533 whole entry, looked up): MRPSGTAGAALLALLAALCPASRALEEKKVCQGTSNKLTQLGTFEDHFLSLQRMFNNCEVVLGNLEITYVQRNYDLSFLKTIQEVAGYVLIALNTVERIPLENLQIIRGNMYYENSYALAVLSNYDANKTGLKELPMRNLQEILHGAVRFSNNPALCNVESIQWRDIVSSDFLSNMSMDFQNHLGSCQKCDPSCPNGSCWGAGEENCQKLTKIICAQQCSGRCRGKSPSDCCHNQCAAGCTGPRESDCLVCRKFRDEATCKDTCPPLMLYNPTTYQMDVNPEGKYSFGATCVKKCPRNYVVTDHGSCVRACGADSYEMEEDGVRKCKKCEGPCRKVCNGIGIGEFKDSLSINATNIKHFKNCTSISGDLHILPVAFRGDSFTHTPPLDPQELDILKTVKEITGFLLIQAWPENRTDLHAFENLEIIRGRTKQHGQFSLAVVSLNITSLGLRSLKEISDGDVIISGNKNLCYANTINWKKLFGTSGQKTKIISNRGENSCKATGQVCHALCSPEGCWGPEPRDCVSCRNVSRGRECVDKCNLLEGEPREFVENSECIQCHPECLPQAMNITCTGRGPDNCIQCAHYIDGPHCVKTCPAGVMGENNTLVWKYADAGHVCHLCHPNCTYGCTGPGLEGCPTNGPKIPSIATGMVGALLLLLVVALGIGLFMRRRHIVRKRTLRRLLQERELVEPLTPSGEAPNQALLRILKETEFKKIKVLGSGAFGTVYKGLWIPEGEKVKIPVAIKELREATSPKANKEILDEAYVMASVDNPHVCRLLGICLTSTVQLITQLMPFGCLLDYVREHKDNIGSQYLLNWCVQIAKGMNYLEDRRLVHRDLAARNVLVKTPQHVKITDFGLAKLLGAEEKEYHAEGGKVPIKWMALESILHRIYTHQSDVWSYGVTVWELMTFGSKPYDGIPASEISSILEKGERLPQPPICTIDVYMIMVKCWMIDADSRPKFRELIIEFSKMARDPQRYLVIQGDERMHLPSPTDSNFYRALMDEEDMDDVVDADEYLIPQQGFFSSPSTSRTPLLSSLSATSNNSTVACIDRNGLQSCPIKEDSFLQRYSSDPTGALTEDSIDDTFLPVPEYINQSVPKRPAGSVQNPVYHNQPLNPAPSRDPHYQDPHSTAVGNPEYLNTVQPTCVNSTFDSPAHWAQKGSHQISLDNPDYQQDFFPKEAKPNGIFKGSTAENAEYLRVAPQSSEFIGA
Fibroblast growth factor 10 (Homo sapiens), sequence (O15520 whole entry, looked up): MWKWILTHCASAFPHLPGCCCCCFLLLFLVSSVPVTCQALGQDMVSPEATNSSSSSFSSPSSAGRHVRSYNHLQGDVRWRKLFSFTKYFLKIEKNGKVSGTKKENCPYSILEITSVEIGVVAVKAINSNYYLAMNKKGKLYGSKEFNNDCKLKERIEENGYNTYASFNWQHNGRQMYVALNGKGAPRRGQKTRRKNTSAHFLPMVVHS
Follistatin-related protein 3 (Homo sapiens), sequence (O95633 whole entry, looked up): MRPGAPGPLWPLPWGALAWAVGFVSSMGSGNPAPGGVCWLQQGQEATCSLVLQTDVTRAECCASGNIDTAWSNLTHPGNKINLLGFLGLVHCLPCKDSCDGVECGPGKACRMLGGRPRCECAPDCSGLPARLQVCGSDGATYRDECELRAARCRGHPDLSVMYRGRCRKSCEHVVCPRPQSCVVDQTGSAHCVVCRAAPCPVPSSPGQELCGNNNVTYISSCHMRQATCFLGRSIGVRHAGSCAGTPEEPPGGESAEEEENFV
Dickkopf-related protein 1 (Homo sapiens), sequence (O94907 whole entry, looked up): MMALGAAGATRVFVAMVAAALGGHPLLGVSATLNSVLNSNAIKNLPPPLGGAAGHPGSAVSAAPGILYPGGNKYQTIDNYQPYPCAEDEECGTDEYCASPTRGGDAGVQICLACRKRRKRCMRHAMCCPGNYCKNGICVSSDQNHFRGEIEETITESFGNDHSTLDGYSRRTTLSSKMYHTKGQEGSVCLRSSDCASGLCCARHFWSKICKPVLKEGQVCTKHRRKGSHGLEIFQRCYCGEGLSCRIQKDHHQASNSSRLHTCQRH
Torsin-1A-interacting protein 2 (Homo sapiens), sequence (Q8NFQ8 whole entry, looked up): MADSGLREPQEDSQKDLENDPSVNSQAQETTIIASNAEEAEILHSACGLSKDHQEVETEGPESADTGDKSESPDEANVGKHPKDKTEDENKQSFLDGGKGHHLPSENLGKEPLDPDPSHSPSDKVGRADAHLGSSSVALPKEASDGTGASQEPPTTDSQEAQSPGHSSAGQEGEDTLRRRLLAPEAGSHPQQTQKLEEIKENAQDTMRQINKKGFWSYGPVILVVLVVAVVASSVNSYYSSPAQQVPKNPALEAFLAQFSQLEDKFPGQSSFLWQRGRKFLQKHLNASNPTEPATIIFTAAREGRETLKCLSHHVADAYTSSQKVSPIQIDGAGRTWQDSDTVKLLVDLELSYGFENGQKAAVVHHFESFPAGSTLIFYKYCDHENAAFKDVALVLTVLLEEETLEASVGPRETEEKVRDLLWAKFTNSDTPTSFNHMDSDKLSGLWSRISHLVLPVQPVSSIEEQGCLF
Neurogenic locus notch homolog protein 3 (Homo sapiens), sequence (Q9UM47 whole entry, looked up): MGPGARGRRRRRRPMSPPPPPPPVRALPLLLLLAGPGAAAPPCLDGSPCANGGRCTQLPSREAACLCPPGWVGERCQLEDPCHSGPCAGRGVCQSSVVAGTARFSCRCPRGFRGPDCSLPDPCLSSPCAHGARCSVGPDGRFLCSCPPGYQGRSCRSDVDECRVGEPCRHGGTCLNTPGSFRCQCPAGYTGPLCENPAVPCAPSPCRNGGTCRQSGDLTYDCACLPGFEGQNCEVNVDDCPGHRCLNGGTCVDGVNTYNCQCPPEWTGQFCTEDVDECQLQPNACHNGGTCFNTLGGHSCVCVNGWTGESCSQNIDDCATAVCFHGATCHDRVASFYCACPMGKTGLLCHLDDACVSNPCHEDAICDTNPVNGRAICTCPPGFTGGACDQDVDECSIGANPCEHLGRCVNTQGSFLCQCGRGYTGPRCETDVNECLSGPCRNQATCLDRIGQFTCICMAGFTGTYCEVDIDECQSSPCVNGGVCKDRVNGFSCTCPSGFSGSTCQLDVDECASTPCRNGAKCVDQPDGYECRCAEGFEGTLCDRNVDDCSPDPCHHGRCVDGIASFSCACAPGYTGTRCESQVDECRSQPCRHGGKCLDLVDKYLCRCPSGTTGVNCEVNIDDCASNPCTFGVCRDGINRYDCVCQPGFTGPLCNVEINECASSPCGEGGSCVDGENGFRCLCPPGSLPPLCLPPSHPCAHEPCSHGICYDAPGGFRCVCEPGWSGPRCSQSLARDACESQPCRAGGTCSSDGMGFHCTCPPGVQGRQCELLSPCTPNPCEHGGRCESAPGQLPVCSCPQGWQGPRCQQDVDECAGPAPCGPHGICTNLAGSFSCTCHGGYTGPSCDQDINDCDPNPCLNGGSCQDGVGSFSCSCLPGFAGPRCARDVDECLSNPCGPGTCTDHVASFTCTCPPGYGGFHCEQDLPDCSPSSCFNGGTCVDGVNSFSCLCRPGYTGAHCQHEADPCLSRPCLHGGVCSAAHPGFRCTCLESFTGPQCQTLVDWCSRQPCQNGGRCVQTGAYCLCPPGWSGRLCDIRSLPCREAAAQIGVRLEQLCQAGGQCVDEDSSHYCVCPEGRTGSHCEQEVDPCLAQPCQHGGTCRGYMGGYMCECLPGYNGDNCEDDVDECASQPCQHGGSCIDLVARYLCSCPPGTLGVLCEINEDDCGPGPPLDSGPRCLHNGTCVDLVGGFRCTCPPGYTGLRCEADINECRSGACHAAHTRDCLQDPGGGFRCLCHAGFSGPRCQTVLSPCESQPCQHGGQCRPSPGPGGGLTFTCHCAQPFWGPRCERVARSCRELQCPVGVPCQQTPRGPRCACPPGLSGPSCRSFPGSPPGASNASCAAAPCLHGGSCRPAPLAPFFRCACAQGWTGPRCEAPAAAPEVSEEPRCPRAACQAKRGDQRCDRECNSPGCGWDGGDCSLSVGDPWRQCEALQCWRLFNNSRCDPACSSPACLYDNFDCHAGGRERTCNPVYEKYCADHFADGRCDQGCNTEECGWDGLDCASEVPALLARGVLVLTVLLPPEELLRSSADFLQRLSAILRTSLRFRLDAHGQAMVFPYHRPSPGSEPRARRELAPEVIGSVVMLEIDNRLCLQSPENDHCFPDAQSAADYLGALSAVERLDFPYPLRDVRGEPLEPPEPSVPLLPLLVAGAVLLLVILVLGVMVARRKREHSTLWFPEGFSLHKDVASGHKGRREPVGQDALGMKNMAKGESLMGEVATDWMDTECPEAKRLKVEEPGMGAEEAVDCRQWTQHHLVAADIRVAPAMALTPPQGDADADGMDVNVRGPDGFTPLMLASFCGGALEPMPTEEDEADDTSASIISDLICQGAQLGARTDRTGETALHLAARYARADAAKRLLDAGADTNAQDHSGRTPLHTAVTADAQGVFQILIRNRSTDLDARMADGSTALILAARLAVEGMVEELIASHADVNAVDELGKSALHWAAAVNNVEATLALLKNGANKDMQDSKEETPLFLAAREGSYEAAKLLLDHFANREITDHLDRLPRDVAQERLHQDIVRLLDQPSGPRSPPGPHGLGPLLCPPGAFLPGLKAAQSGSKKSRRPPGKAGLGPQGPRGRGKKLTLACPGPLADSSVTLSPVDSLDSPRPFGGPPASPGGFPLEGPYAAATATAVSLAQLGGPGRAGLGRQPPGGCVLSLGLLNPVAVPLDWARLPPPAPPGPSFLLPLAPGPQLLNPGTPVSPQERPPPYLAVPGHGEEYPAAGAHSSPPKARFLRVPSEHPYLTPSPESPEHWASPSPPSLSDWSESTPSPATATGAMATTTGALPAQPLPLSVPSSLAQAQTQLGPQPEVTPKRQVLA

SMILES: COC(=O)[C@@]1(Cc2ccc(F)cc2)[C@H]2c3cc(C(=O)N4CCCC4)n(CCc4c[nH]c5cc(F)ccc45)c3C[C@H]2CN1C(=O)c1ccccc1
- composite z-score [1]: 0.765
- z-score [2]: 0.0277 (inactive)
- z-score [3]: 1.24 (inactive)
- z-score [4]: 1.94 (inactive)
- composite z-score [5]: 3.39
- z-score [6]: -0.167 (inactive)
- composite z-score [7]: 0.605
- composite z-score [8]: 0.344
- composite z-score [9]: 1.02
- composite z-score [10]: 0.756
- composite z-score [11]: 1.05
- composite z-score [12]: 0.593
- composite z-score [13]: 0.852
- z-score [14]: -0.685 (inactive)
- composite z-score [15]: 1.14
- composite z-score [16]: 1.32
- composite z-score [17]: 0.146
- composite z-score [18]: 1.25
- composite z-score [19]: 0.736
- composite z-score [20]: 1.09

SMILES: CN(C)CCCC[C@@H]1NC(=O)[C@H]2C[C@@H](C(=O)NCCCCCCNC(=O)CS)[C@@H](c3cccc(OCCO)c3)N2C1=O
- composite z-score [1]: -0.174
- z-score [2]: -0.522 (inactive)
- z-score [3]: -0.221 (inactive)
- z-score [4]: -0.195 (inactive)
- composite z-score [5]: 0.935
- z-score [6]: -0.12 (inactive)
- composite z-score [7]: 0.0141
- composite z-score [8]: -0.0227
- composite z-score [9]: -0.289
- composite z-score [10]: -0.146
- composite z-score [11]: 0.872
- composite z-score [12]: 0.094
- composite z-score [13]: 0.366
- z-score [14]: 0.624 (inactive)
- composite z-score [15]: 0.124
- composite z-score [16]: 0.846
- composite z-score [17]: -0.166
- composite z-score [18]: -0.606
- composite z-score [19]: 0.156
- composite z-score [20]: -0.364

SMILES: CC1CC/C=C\[C@H]2OC34C=CCN(CCN5CCOCC5)C(=O)[C@H]3N(C(CO)C(C)C)C(=O)[C@@H]4C2C(=O)O1 (stereo not given in full)
- composite z-score [1]: 1.42
- z-score [2]: -0.662 (inactive)
- z-score [3]: -0.145 (inactive)
- z-score [4]: -0.188 (inactive)
- composite z-score [5]: 3.2
- z-score [6]: -0.651 (inactive)
- composite z-score [7]: -0.109
- composite z-score [8]: 0.122
- composite z-score [9]: 0.398
- composite z-score [10]: -0.0332
- composite z-score [11]: 1.5
- composite z-score [12]: -0.155
- composite z-score [13]: 0.0473
- z-score [14]: -0.192 (inactive)
- composite z-score [15]: -0.268
- composite z-score [16]: 0.169
- composite z-score [17]: -0.31
- composite z-score [18]: -0.239
- composite z-score [19]: -0.112
- composite z-score [20]: 1.17

SMILES: Cc1ccc(N2C(=O)c3ccccc3[C@@H](C(=O)NCCN3CCOCC3)[C@@H]2c2ccc(CO)cc2)nc1
- composite z-score [1]: 0.722
- z-score [2]: 0.333 (inactive)
- z-score [3]: -0.33 (inactive)
- z-score [4]: -1.59 (inactive)
- composite z-score [5]: 0.58
- z-score [6]: 0.346 (inactive)
- composite z-score [7]: -0.0798
- composite z-score [8]: 0.0453
- composite z-score [9]: 0.248
- composite z-score [10]: -0.197
- composite z-score [11]: 1.25
- composite z-score [12]: 0.0086
- composite z-score [13]: 0.685
- z-score [14]: 0.17 (inactive)
- composite z-score [15]: -0.329
- composite z-score [16]: -1.09
- composite z-score [17]: -0.914
- composite z-score [18]: -0.799
- composite z-score [19]: -0.459
- composite z-score [20]: -0.382

SMILES: [N-]=[N+]=NCc1ccccc1C[C@@]1(C(=O)NCCN2CCOCC2)N=C(c2ccc(OCCCO)cc2)O[C@@H]1c1ccccc1
- composite z-score [1]: 1.37
- z-score [2]: -0.941 (inactive)
- z-score [3]: -3.76 (inactive)
- z-score [4]: 15.8 (active)
- composite z-score [5]: 2.96
- z-score [6]: -0.304 (inactive)
- composite z-score [7]: -0.0073
- composite z-score [8]: 0.565
- composite z-score [9]: 0.65
- composite z-score [10]: -0.0128
- composite z-score [11]: 0.365
- composite z-score [12]: 0.809
- composite z-score [13]: 0.996
- z-score [14]: 0.995 (inactive)
- composite z-score [15]: 0.486
- composite z-score [16]: -0.0659
- composite z-score [17]: -0.883
- composite z-score [18]: -0.192
- composite z-score [19]: -0.342
- composite z-score [20]: 0.293

SMILES: COc1cccc(C)c1NC(=O)O[C@H]1[C@H](OC(=O)Nc2ccc3c(c2)OCO3)[C@H](OC(=O)Nc2ccc3c(c2)OCO3)[C@@H](OC)O[C@@H]1CO
- composite z-score [1]: 1.55
- z-score [2]: 1.5 (inactive)
- z-score [3]: 0.718 (inactive)
- z-score [4]: 4.29 (inactive)
- composite z-score [5]: 3.19
- z-score [6]: 0.358 (inactive)
- composite z-score [7]: 0.107
- composite z-score [8]: 0.701
- composite z-score [9]: 1.04
- composite z-score [10]: -0.0192
- composite z-score [11]: 1.28
- composite z-score [12]: -0.0573
- composite z-score [13]: 0.306
- z-score [14]: -0.316 (inactive)
- composite z-score [15]: 1.39
- composite z-score [16]: 1.34
- composite z-score [17]: 0.169
- composite z-score [18]: 1.01
- composite z-score [19]: 0.487
- composite z-score [20]: 0.69

SMILES: [N-]=[N+]=NCc1ccccc1C[C@@]1(C(N)=O)N=C(c2ccc(OCCCO)cc2)O[C@@H]1c1ccccc1N=[N+]=[N-]
- composite z-score [1]: 1.28
- z-score [2]: -0.506 (inactive)
- z-score [3]: -0.292 (inactive)
- z-score [4]: -0.531 (inactive)
- composite z-score [5]: 3.22
- z-score [6]: -0.331 (inactive)
- composite z-score [7]: 0.137
- composite z-score [8]: 0.0508
- composite z-score [9]: 0.516
- composite z-score [10]: 0.0766
- composite z-score [11]: 1.51
- composite z-score [12]: 0.747
- composite z-score [13]: 1.13
- z-score [14]: -0.397 (inactive)
- composite z-score [15]: 0.839
- composite z-score [16]: 1.19
- composite z-score [17]: -0.547
- composite z-score [18]: -0.239
- composite z-score [19]: -0.38
- composite z-score [20]: -0.217

SMILES: O=C1C2C=CC(C(O)c3ccccn3)N(Nc3ccc([N+](=O)[O-])cc3)C2C(=O)N1c1ccccc1 (stereo not given)
- composite z-score [1]: 0.379
- z-score [2]: -0.931 (inactive)
- z-score [3]: 0.587 (inactive)
- z-score [4]: -0.622 (inactive)
- composite z-score [5]: 1.12
- z-score [6]: -1.36 (inactive)
- composite z-score [7]: -0.248
- composite z-score [8]: -0.493
- composite z-score [9]: 0.772
- composite z-score [10]: -0.047
- composite z-score [11]: 1.42
- composite z-score [12]: 1.01
- composite z-score [13]: 0.891
- z-score [14]: 0.981 (inactive)
- composite z-score [15]: 0.37
- composite z-score [16]: 0.377
- composite z-score [17]: 0.0711
- composite z-score [18]: 0.55
- composite z-score [19]: -0.189
- composite z-score [20]: 0.522

SMILES: COc1ccc([Si](C)(C)[C@H]2[C@H](CC(=O)N3CCC[C@H]3CO)O[C@@]3(C(=O)N(C)c4c(Br)cc(C)cc43)[C@@H]2C)cc1
- composite z-score [1]: 1.54
- z-score [2]: -0.749 (inactive)
- z-score [3]: -0.108 (inactive)
- z-score [4]: -0.385 (inactive)
- composite z-score [5]: 3.42
- z-score [6]: -0.2 (inactive)
- composite z-score [7]: 0.412
- composite z-score [8]: 2.05
- composite z-score [9]: 0.498
- composite z-score [10]: 0.459
- composite z-score [11]: 1.91
- composite z-score [12]: 0.94
- composite z-score [13]: 0.244
- z-score [14]: 0.00593 (inactive)
- composite z-score [15]: 1.5
- composite z-score [16]: 1.32
- composite z-score [17]: 0.775
- composite z-score [18]: 1.16
- composite z-score [19]: 1.08
- composite z-score [20]: 1.34

SMILES: COc1ccc(CCNC(=O)[C@@]2(c3ccc([N+](=O)[O-])cc3)CC(=O)N(C3CCCCC3)[C@@H]2c2ccc(CO)cc2I)cc1
- composite z-score [1]: 1.39
- z-score [2]: 0.717 (inactive)
- z-score [3]: 0.0908 (inactive)
- z-score [4]: 5.88 (inactive)
- composite z-score [5]: 2.34
- z-score [6]: 0.793 (inactive)
- composite z-score [7]: -0.0544
- composite z-score [8]: 0.153
- composite z-score [9]: 0.594
- composite z-score [10]: 0.227
- composite z-score [11]: 0.401
- composite z-score [12]: -0.0644
- composite z-score [13]: -0.0582
- z-score [14]: 0.845 (inactive)
- composite z-score [15]: 0.823
- composite z-score [16]: 0.56
- composite z-score [17]: 0.19
- composite z-score [18]: 0.241
- composite z-score [19]: 0.608
- composite z-score [20]: 0.44
